Reference: PubChem BioAssay (EPA / NIEHS)
Results filed as inconclusive are left out. Activity calls are given as the source filed them. The calls were made as follows, unless noted: active = hit-call score of the fitted dose curve at least 0.9, where 1 is the maximum; inconclusive = response in the unintended direction; inactive = score below 0.9.

What was measured:
[1] = ATG_TCF_b_cat_CIS: Attagene CIS-FACTORIAL HepG2 Assay for human T-Cell-Factor with beta-catenin (TCF/b-cat) (AID 2282965; active = hit-call score of the fitted dose curve at least 0.9, where 1 is the maximum; inactive = score below 0.9); conditions: HepG2 TCF/beta-catenin cis-reporter transcription, actives raise or lower the signal
How it was run: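 Endogenous transcription factor activity is captured through cis-promoter reporter constructs transiently introduced into human HepG2 liver cells. Induced reporter mRNA is measured after 24 h and fitted bidirectionally relative to DMSO.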

[2] = ATG_TAL_CIS: Attagene CIS-FACTORIAL HepG2 Assay for human TAL Basal Promoter (AID 2282966; active = hit-call score of the fitted dose curve at least 0.9, where 1 is the maximum; inactive = score below 0.9;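 also: background control endpoint measuring basal TAL promoter reporter mRNA not a specific factor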); conditions: HepG2 Attagene cis-factorial TAL promoter reporter; actives raise or lower the signal
How it was run: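 HepG2, transient MRTU transfection, 24 h compound exposure; RNA → oligo(dT) RT → PCR → 6-FAM primer extension → HpaI digest → CE fluorescence. Bidirectional curve fit vs DMSO. Background-control readout.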

[3] = ATG_TGFb_CIS: Attagene CIS-FACTORIAL HepG2 Assay for human Transforming Growth Factor (TGF) (AID 2282967; active = hit-call score of the fitted dose curve at least 0.9, where 1 is the maximum; inactive = score below 0.9); conditions: HepG2 Attagene CIS TGFb reporter, mRNA transcription; actives raise or lower the signal
How it was run: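 Transient MRTU transfection of HepG2 (FuGene 6). Dose 24 h. TriZol RNA, oligo(dT) RT, PCR, 6-FAM primer extension, HpaI cut, CE. Bidirectional fit, DMSO = baseline.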

[4] = ATG_VDRE_CIS: Attagene CIS-FACTORIAL HepG2 Assay for human Vitamin D Receptor Element (VDRE) (AID 2282968; active = hit-call score of the fitted dose curve at least 0.9, where 1 is the maximum; inactive = score below 0.9); conditions: HepG2 VDRE cis-reporter transcription, actives raise or lower the signal
How it was run: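 Readout is VDRE-driven reporter mRNA reflecting endogenous factor activity in human HepG2 cells, sampled 24 h post-dose. Quantification used labelled RT-PCR products separated by capillary electrophoresis; bidirectional analysis relative to DMSO.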

[5] = biological target: X-box-binding protein 1 (Homo sapiens) (UniProt P17861); assay: ATG_Xbp1_CIS: Attagene CIS-FACTORIAL HepG2 Assay for human X-box Binding Protein 1 (XBP1) (AID 2282972; active = hit-call score of the fitted dose curve at least 0.9, where 1 is the maximum; inactive = score below 0.9); conditions: HepG2 XBP1 cis-element reporter, Attagene multiplex; actives raise or lower the signal
How it was run: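 Human hepatoma HepG2, cis-element reporter system, 24 h treatment; mRNA quantified by RT-PCR/CE fluorescence; fit relative to DMSO.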

[6] = ATG_GAL4_TRANS: Attagene TRANS-FACTORIAL HepG2 Assay for GAL4 (Internal Marker) (AID 2282976); conditions: HepG2 Attagene TRANS GAL4 internal marker reporter
How it was run: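 RT-PCR/capillary electrophoresis readout of reporter mRNA. HepG2, transient MRTU transfection (GAL4-UAS reporters), 24 h compound exposure. Background-control endpoint, positive direction vs DMSO baseline.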

[7] = biological target: Glucocorticoid receptor (Homo sapiens) (UniProt P04150); assay: ATG_GR_TRANS: Attagene TRANS-FACTORIAL HepG2 Assay for human Glucocorticoid Receptor (GR) (AID 2282978); conditions: HepG2 Attagene TRANS GR reporter, mRNA transcription;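 also: activators score as hits since higher reporter transcript over DMSO is fitted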
How it was run: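 Transiently transfected HepG2 cells express chimeric NR-GAL4 proteins acting on GAL4-UAS reporter units. Compounds are applied for 24 h. mRNA induction over DMSO is measured by capillary electrophoresis.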

[8] = biological target: Bile acid receptor (Homo sapiens) (UniProt Q96RI1); assay: ATG_FXR_TRANS: Attagene TRANS-FACTORIAL HepG2 Assay for Farnesoid X Receptor (FXR) (AID 2282979); conditions: HepG2 Attagene TRANS FXR-GAL4 reporter transcription;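 also: hits raise reporter mRNA above DMSO so AC50 marks FXR activation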
How it was run: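 Read-out: fluorescent reporter transcripts quantified by capillary electrophoresis after RT-PCR of total RNA. Source cells were HepG2 transiently carrying chimeric NR-GAL4 plus GAL4-UAS reporter units, dosed 24 h. Activity fitted upward relative to DMSO baseline.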

[9] = biological target: Hepatocyte nuclear factor 4-alpha (Homo sapiens) (UniProt P41235); assay: ATG_HNF4a_TRANS: Attagene TRANS-FACTORIAL HepG2 Assay for human Hepatocyte Nuclear Factor 4 alpha (HNF4a) (AID 2282982); conditions: HepG2 HNF4a transactivation reporter, mRNA readout
How it was run: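 Activity of an exogenous HNF4a–Gal4 fusion scored as induced GAL4-UAS reporter transcripts after 24 h chemical exposure of transfected human HepG2 cells. Read-out via RT-PCR with 6-FAM labelling and capillary electrophoresis; rise over DMSO baseline.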

[10] = ATG_M_32_TRANS: Attagene TRANS-FACTORIAL HepG2 Assay for M32 Transcription Factor (Internal Marker) (AID 2282984); conditions: HepG2 Attagene TRANS M32 internal marker reporter;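 also: transcript level of a background control reporter unit measured by RT-PCR and capillary electrophoresis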
How it was run: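 Internal background reporter in transfected HepG2: after 24 h chemical exposure, RNA reverse-transcribed, reporter cDNA amplified, fluorescently labelled and HpaI-cut, then sized by capillary electrophoresis. Gain of signal fitted against DMSO control.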

[11] = biological target: Nuclear receptor subfamily 4 group A member 2 (Homo sapiens) (UniProt P43354); assay: ATG_NURR1_TRANS: Attagene TRANS-FACTORIAL HepG2 Assay for human Nuclear Receptor Related Protein 1 (NURR1) (AID 2282985); conditions: HepG2 Attagene TRANS reporter, mRNA readout
How it was run: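 Reporter transcript induction, measured by RT-PCR with fluorescent labelling, HpaI digestion and capillary electrophoresis, after 24 hr dosing of human HepG2 cells transiently expressing an exogenous NR-Gal4 fusion with GAL4-UAS-driven reporters; DMSO as baseline.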

[12] = biological target: Transcriptional activator Myb (Homo sapiens) (UniProt P10242); assay: ATG_Myb_CIS: Attagene CIS-FACTORIAL HepG2 Assay for human Myeloblastosis (Myb) Proto-Oncogene Transcription Factor (AID 2282986; active = hit-call score of the fitted dose curve at least 0.9, where 1 is the maximum; inactive = score below 0.9); conditions: HepG2 Attagene CIS-FACTORIAL Myb reporter transcription; actives raise or lower the signal
How it was run: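 Using HepG2 liver cells bearing transiently transfected cis-promoter reporter constructs, the assay measures induction or loss of reporter mRNA after 24 hours of dosing. Detection used fluorescently labeled RT-PCR products separated by capillary electrophoresis.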

[13] = biological target: Estrogen receptor (Homo sapiens) (UniProt P03372); assay: ATG_ERa_TRANS: Attagene TRANS-FACTORIAL HepG2 Assay for human Estrogen Receptor alpha (ERa) (AID 2282970); conditions: HepG2 Attagene TRANS ERa GAL4 reporter, mRNA
How it was run: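 Reporter mRNA induction after 24 hours, detected by fluorescent RT-PCR and capillary electrophoresis, gives the read-out. Cells are HepG2 transiently transfected with GAL4-UAS reporter transcription units responding to chimeric NR-Gal4. Activity is taken as gain of signal over DMSO baseline.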

[14] = biological target: Oxysterols receptor LXR-alpha (Homo sapiens) (UniProt Q13133); assay: ATG_LXRa_TRANS: Attagene TRANS-FACTORIAL HepG2 Assay for human Liver X Receptor alpha (LXRa) (AID 2282980); conditions: HepG2 Attagene TRANS reporter, LXRa transactivation
How it was run: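 Read-out: reporter transcript levels by RT-PCR plus capillary electrophoresis, fluorescence intensity. Transiently transfected HepG2, exogenous NR-GAL4 chimera, GAL4-UAS reporters; 24 h compound exposure. Activity = increase over DMSO negative control.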

[15] = biological target: Oxysterols receptor LXR-beta (Homo sapiens) (UniProt P55055); assay: ATG_LXRb_TRANS: Attagene TRANS-FACTORIAL HepG2 Assay for human Liver X Receptor beta (LXRb) (AID 2282981); conditions: HepG2 Attagene TRANS GAL4-LXRb reporter, mRNA
How it was run: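 After 24 h chemical treatment of transfected HepG2 cells carrying exogenous NR-Gal4 chimeras, reporter mRNA was quantified by fluorescent RT-PCR and capillary electrophoresis; activity taken as increase over DMSO controls.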

[16] = ATG_M_06_TRANS: Attagene TRANS-FACTORIAL HepG2 Assay for M06 Transcription Factor (Internal Marker) (AID 2282983); conditions: HepG2 Attagene TRANS M06 internal marker reporter
How it was run: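 Read-out: fluorescent reporter cDNA fragments resolved by capillary electrophoresis after RT-PCR and HpaI cut. Source cells were HepG2 carrying transfected multi-reporter GAL4 constructs, dosed 24 h. Increase over DMSO control analysed.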

[17] = ATG_M_19_TRANS: Attagene TRANS-FACTORIAL HepG2 Assay for M19 Transcription Factor (Internal Marker) (AID 2282974); conditions: HepG2 Attagene TRANS-FACTORIAL M19 internal marker reporter
How it was run: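 Multiplexed TRANS format: HepG2 liver cells bearing transient GAL4-UAS reporter units, chemical treatment 24 h, reporter transcripts quantified by RT-PCR plus capillary electrophoresis. DMSO defines baseline.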

Measured: outcome

Glucocorticoid receptor (Homo sapiens), sequence (P04150 whole entry, looked up, the tested form may be a part): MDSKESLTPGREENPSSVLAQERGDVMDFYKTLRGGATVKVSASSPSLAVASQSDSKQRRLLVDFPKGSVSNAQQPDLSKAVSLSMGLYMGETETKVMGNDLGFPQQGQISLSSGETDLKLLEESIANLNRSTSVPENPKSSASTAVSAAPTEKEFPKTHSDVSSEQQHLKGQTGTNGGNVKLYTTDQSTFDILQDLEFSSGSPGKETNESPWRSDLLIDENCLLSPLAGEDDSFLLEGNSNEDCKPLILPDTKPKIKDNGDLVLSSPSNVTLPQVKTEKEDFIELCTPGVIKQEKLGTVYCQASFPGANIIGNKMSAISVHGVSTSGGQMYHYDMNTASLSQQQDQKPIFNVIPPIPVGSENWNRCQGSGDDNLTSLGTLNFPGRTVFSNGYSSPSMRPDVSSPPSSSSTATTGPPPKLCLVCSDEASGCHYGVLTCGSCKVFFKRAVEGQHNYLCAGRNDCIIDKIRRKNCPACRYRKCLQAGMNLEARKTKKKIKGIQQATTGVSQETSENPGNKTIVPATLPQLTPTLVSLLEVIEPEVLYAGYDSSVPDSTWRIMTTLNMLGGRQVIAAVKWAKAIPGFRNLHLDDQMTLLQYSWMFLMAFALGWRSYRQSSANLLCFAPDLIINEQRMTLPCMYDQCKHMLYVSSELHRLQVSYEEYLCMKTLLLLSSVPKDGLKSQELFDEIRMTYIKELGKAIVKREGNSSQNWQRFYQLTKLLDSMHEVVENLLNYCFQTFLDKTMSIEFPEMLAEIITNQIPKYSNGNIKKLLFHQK
X-box-binding protein 1 (Homo sapiens), sequence (P17861 whole entry, looked up): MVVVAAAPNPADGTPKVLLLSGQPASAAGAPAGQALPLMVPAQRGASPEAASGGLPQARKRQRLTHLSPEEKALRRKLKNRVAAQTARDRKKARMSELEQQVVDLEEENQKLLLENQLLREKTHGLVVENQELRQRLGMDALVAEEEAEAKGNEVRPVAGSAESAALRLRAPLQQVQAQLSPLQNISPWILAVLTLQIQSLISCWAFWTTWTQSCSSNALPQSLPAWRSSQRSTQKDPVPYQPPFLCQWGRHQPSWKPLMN
Transcriptional activator Myb (Homo sapiens), sequence (P10242 whole entry, looked up): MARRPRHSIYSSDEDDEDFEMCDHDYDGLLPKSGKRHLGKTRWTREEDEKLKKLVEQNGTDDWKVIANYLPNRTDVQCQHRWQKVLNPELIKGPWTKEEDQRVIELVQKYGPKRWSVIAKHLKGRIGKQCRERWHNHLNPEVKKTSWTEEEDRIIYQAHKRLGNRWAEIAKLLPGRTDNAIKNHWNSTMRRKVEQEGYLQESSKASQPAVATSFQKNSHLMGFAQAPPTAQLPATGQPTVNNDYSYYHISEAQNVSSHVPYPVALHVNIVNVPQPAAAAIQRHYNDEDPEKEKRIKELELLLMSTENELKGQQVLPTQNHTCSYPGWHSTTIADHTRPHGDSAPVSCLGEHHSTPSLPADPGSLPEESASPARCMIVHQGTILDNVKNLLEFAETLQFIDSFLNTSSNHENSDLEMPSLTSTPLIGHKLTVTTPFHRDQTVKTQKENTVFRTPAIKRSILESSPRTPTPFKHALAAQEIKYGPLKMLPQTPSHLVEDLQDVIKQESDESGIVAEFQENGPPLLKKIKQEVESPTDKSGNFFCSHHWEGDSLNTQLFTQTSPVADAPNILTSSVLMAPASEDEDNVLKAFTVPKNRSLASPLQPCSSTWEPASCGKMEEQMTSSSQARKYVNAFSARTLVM
Hepatocyte nuclear factor 4-alpha (Homo sapiens), sequence (P41235 whole entry, looked up, the tested form may be a part): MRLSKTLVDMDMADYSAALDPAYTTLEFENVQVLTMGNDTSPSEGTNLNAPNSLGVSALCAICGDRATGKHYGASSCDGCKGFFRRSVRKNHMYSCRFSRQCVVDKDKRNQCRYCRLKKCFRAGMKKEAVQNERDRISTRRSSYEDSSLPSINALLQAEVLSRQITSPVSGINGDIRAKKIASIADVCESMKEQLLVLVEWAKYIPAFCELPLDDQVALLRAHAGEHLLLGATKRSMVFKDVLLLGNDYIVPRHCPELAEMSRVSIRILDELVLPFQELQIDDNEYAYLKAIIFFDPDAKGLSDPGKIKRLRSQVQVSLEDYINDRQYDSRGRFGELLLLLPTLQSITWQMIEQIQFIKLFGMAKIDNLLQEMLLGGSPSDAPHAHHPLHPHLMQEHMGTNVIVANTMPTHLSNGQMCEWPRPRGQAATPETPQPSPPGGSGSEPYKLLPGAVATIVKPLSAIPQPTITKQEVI
Bile acid receptor (Homo sapiens), sequence (Q96RI1 whole entry, looked up, the tested form may be a part): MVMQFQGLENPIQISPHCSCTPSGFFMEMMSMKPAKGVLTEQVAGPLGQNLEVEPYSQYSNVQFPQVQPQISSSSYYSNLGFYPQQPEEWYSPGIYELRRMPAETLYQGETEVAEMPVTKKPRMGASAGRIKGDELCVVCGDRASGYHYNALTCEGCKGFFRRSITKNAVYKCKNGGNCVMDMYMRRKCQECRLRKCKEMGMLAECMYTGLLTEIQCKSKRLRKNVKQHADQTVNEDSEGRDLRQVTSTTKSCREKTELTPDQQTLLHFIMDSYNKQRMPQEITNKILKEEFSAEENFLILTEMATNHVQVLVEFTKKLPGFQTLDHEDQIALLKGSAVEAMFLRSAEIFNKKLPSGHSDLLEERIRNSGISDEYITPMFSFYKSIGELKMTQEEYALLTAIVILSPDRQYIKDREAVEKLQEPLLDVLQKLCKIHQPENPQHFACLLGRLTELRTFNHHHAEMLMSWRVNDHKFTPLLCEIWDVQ
Oxysterols receptor LXR-beta (Homo sapiens), sequence (P55055 whole entry, looked up, the tested form may be a part): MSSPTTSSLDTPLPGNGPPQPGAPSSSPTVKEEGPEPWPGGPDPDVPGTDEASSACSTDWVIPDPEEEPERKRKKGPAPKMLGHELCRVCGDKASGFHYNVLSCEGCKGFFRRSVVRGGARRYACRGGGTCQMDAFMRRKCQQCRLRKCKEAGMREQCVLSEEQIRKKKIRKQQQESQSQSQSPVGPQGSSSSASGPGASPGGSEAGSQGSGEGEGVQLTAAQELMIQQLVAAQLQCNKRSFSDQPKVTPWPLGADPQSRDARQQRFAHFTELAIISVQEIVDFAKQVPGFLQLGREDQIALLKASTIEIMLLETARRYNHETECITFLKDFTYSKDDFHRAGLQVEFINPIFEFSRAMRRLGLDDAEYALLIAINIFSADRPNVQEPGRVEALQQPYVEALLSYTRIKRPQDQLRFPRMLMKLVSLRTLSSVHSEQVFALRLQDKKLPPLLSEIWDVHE
Oxysterols receptor LXR-alpha (Homo sapiens), sequence (Q13133 whole entry, looked up, the tested form may be a part): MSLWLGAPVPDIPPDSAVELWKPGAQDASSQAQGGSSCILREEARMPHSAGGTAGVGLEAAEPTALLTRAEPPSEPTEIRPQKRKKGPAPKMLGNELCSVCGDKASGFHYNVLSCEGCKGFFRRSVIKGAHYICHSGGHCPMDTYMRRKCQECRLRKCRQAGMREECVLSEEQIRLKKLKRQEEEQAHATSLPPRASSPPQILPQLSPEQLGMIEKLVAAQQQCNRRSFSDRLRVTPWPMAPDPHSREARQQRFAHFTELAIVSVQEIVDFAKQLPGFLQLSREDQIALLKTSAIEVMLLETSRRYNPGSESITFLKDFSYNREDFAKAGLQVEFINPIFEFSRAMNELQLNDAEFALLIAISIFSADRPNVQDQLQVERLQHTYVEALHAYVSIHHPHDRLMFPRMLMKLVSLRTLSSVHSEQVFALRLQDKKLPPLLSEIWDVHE
Nuclear receptor subfamily 4 group A member 2 (Homo sapiens), sequence (P43354 whole entry, looked up, the tested form may be a part): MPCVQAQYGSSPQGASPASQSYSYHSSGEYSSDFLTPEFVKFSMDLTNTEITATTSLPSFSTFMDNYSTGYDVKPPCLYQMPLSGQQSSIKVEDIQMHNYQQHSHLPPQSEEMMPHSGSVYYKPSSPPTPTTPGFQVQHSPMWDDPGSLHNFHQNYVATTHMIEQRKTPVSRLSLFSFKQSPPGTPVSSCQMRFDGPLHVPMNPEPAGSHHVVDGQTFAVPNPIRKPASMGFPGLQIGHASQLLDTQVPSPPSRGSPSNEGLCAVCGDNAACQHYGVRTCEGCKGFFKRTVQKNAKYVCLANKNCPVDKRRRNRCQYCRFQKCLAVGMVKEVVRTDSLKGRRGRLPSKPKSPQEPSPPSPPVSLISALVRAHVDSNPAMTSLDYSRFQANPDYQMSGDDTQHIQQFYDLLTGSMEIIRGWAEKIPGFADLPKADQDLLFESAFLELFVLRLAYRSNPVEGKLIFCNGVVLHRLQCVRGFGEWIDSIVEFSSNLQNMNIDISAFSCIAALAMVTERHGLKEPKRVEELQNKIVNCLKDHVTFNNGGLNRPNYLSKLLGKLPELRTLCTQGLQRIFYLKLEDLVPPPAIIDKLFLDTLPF
Estrogen receptor (Homo sapiens), sequence (P03372 whole entry, looked up, the tested form may be a part): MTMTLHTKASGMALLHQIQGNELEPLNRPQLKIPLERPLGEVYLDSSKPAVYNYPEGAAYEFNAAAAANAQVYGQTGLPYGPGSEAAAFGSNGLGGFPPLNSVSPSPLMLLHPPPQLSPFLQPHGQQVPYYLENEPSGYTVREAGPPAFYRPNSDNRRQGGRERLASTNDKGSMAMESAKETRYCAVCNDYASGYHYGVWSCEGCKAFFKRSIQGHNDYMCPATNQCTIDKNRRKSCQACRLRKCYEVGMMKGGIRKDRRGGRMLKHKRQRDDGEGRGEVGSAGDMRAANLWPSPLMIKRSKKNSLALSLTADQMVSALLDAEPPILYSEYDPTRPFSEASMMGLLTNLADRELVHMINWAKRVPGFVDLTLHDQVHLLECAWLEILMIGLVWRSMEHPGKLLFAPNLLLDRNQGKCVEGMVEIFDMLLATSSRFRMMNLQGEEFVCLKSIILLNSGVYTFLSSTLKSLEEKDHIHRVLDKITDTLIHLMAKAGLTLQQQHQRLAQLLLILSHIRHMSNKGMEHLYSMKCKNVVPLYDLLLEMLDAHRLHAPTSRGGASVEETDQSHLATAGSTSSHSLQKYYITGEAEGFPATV

CCCCC(C=O)CC (centres undefined)
not listed: [13] | [14] | [15] | [16] | [17]
inactive: all other assays above

CCC1COC(=O)O1 (centres undefined)
not listed: [6] | [9] | [11] | [17]
inactive: all other assays above

Cc1cc(=O)[nH]c(=O)[nH]1
not listed: [8] | [9] | [11] | [13] | [15] | [17]
inactive: all other assays above

CC(C)(C)N
not listed: [8] | [10] | [13] | [14]
inactive: all other assays above
